{"source": "PubChem BioAssay", "key": {"[1]": {"test": "inhibitors of TNFa-induced NFkB p65 translocation, primary screen, imaging, HUVEC, MLSMR starter and 10KST1 sets (AID 438;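 active = inhibition above 20% together with a positive visual image hit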;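 also: compound added about 3h40 before a 20 min TNFalpha stimulation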;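 as to inhibition: signal is the nuclear over cytoplasmic p65 intensity ratio per well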)", "conditions": "HUVEC TNFa-induced p65 nuclear translocation; cell count: measured here: nuclei count (cytotoxicity indicator), at 2.08 µM; inhibition: at 2 µM, stronger effect = higher value, 0% TNFa-plus-vehicle, 100% no-TNFa wells"}, "[2]": {"test": "reduction of polyQ htt aggregates in cells – imaging, exon1htt(103Q)mCFP cells, high-content imaging, primary screen (AID 483;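 active = visual image review flags a hit and inhibition of aggregation exceeds 20%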;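 also: compound exposure lasted 3 days before fixation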;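 as to nuclei count: percent of the per-plate median nuclei count of sample wells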)", "conditions": "exon1htt(103Q)mCFP cell line, aggregate imaging, at 2 µM; inhibition of aggregation: stronger effect = higher value; nuclei count: measured here: cell count, toxicity"}, "[3]": {"test": "endothelial E-selectin expression blockers – imaging, HUVEC, immunofluorescence, MLSMR starter and 10KST1 sets, primary screen (AID 487;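 active = visually confirmed hit in the image check and inhibition above 20%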;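 as to inhibition: signal is fraction of cell area covered by stained E-selectin grains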;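 as to nuclei count: 100% = median nuclei count of all wells on the same plate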)", "conditions": "HUVEC TNFalpha-induced E-selectin immunofluorescence imaging, at 2 µM; inhibition: stronger effect = higher value; nuclei count: measured here: cell number, toxicity"}, "[4]": {"molecular_target": "Voltage-gated potassium channel subunit beta-2 (Rattus norvegicus) (UniProt P62483)", "sequence (P62483 whole entry, looked up)": "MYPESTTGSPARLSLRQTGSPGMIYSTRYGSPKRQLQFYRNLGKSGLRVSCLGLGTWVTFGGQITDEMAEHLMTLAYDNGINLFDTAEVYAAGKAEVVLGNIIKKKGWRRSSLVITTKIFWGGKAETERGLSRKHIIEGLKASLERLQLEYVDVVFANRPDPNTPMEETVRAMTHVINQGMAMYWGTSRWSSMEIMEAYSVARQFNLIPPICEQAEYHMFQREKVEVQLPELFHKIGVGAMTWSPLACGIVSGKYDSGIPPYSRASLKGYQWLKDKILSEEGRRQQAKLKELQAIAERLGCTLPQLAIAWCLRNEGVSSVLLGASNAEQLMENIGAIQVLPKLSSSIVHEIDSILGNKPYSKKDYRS", "test": "inhibitors of rat Kvbeta2 reductase activity – biochemical, NADPH fluorescence, primary screen (AID 622;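 active = fluorescence slope higher than the sample average by over 3 SD, cut at about -0.22 in these data, passing the limit was not always enough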;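 also: slope of raw intensity against log time taken from 70 to 1610 s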)", "conditions": "recombinant KvBeta, 4-cyanobenzaldehyde reduction, at 10 µM, stronger effect = higher value"}, "[5]": {"molecular_target": "Voltage-gated potassium channel subunit beta-2 (Rattus norvegicus) (UniProt P62483)", "test": "enhancers of rat Kvbeta2 NADPH turnover – biochemical, NADPH fluorescence, primary screen (AID 623);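 also: fluorescence intensity change per second fitted from 20 to 320 s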", "conditions": "Recombinant KvBeta, NADPH fluorescence decrease slope, 10 min; at 10 µM; stronger effect = lower value"}, "[6]": {"molecular_target": "Alpha-2C adrenergic receptor (Homo sapiens) (UniProt P18825)", "sequence (P18825 whole entry, looked up)": "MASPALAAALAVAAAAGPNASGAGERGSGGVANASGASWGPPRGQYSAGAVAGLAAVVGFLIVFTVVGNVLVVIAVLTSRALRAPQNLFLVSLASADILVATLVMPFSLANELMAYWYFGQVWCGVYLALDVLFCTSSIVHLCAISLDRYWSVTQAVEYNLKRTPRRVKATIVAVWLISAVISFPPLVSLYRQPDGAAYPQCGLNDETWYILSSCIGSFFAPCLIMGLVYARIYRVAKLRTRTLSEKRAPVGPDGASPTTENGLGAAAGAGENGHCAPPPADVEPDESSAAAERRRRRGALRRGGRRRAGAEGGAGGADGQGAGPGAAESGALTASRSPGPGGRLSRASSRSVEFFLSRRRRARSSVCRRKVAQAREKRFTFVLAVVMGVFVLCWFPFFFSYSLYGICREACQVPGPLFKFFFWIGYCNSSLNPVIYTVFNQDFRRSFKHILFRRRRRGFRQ", "test": "compounds altering alpha2C-coupled GIRK flux – cell-based, HEK293 alpha2C/GIRK1/2, thallium flux, primary screen (AID 624;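 active = fluorescence slope after compound addition differing from the mean of all screened samples at 99.7% confidence, in either direction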;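 also: slope of fluorescence ratio to pre-addition baseline per second over 15 to 24 s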)", "conditions": "thallium flux BTC fluorescence, at 10 µM, actives lie on both sides"}, "[7]": {"test": "blockers of RIG-like receptor reporter activation – cell-based, Sendai virus stimulus, luciferase, 10K MLSCN set, TLR/RLR signaling modifier project, primary screen (AID 602276;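 active = inhibition at or above 50% at 10 µM; inactive = inhibition below 50%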;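 also: firefly luciferase from ISG56 promoter only with Renilla not read in this screen; 0% = Sendai virus plus DMSO and 100% = medium plus DMSO without virus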)", "conditions": "HEK293 RL24 IRF3 luciferase reporter, at 10 µM, stronger effect = higher value"}, "[8]": {"test": "TLR3 IRF3 reporter activation blockers – cell-based, poly I:C stimulus, luciferase, 10K MLSCN set, primary screen (AID 602277;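 active = inhibition of the reporter signal at or above 50%; inactive = inhibition below 50%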)", "conditions": "HEK293-TLR3 RL24 IRF3 luciferase reporter, at 10 µM, stronger effect = higher value"}}, "note": "Calls of active or inactive are those of the source.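 The calls were made as follows, unless noted: active = NADPH fluorescence slope more negative than the mean of all samples by about 3 SD, 99.7% confidence; inactive = the rest.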"}
{"smiles": "NC(=O)c1cccc2c1C(=O)N(C1CCCCC1)C2", "values": [{"measurement": "cell count", "setting": "[1]", "value": 836}, {"measurement": "inhibition", "setting": "[1]", "value": "-0.6% (inactive)"}, {"measurement": "inhibition of aggregation", "setting": "[2]", "value": "-14.1% (inactive)"}, {"measurement": "nuclei count", "setting": "[2]", "value": 91.2, "unit": "%"}, {"measurement": "inhibition", "setting": "[3]", "value": "-26.1% (inactive)"}, {"measurement": "nuclei count", "setting": "[3]", "value": 117, "unit": "%"}, {"measurement": "fluorescence slope", "setting": "[4]", "value": "-0.569 (inactive)"}, {"measurement": "NADPH fluorescence slope", "setting": "[5]", "value": "-1.8e-05 (inactive)"}, {"measurement": "slope", "setting": "[6]", "value": "0.00605 (inactive)"}, {"measurement": "inhibition", "setting": "[7]", "value": "5.66% (inactive)"}, {"measurement": "inhibition", "setting": "[8]", "value": "24.7% (inactive)"}]}
{"smiles": "CCOC(=O)C1CCCN(CC(=O)NC2CC2)C1", "note": "(stereo not drawn)", "values": [{"measurement": "cell count", "setting": "[1]", "value": 446}, {"measurement": "inhibition", "setting": "[1]", "value": "1.1% (inactive)"}, {"measurement": "inhibition of aggregation", "setting": "[2]", "value": "-11.4% (inactive)"}, {"measurement": "nuclei count", "setting": "[2]", "value": 98.9, "unit": "%"}, {"measurement": "inhibition", "setting": "[3]", "value": "-23.9% (inactive)"}, {"measurement": "nuclei count", "setting": "[3]", "value": 101, "unit": "%"}, {"measurement": "fluorescence slope", "setting": "[4]", "value": "-0.318 (inactive)"}, {"measurement": "NADPH fluorescence slope", "setting": "[5]", "value": "-7.1e-05 (inactive)"}, {"measurement": "slope", "setting": "[6]", "value": "0.00531 (inactive)"}, {"measurement": "inhibition", "setting": "[7]", "value": "13.3% (inactive)"}, {"measurement": "inhibition", "setting": "[8]", "value": "15.3% (inactive)"}]}
{"smiles": "O=C(Nc1ccc(Cl)c(C(F)(F)F)c1)N1CCCC(O)C1", "note": "(stereo not drawn)", "values": [{"measurement": "cell count", "setting": "[1]", "value": 356}, {"measurement": "inhibition", "setting": "[1]", "value": "4.5% (inactive)"}, {"measurement": "inhibition of aggregation", "setting": "[2]", "value": "-4.8% (inactive)"}, {"measurement": "nuclei count", "setting": "[2]", "value": 106, "unit": "%"}, {"measurement": "inhibition", "setting": "[3]", "value": "-50.8% (inactive)"}, {"measurement": "nuclei count", "setting": "[3]", "value": 107, "unit": "%"}, {"measurement": "fluorescence slope", "setting": "[4]", "value": "-0.453 (inactive)"}, {"measurement": "NADPH fluorescence slope", "setting": "[5]", "value": "2.2e-05 (inactive)"}, {"measurement": "slope", "setting": "[6]", "value": "0.00599 (inactive)"}, {"measurement": "inhibition", "setting": "[7]", "value": "1.7% (inactive)"}, {"measurement": "inhibition", "setting": "[8]", "value": "-22.3% (inactive)"}]}
{"smiles": "COC(=O)[C@H](C)NC(=O)Nc1cc(OC)ccc1OC", "values": [{"measurement": "cell count", "setting": "[1]", "value": 572}, {"measurement": "inhibition", "setting": "[1]", "value": "-15.2% (inactive)"}, {"measurement": "inhibition of aggregation", "setting": "[2]", "value": "-17.4% (inactive)"}, {"measurement": "nuclei count", "setting": "[2]", "value": 114, "unit": "%"}, {"measurement": "inhibition", "setting": "[3]", "value": "-11% (inactive)"}, {"measurement": "nuclei count", "setting": "[3]", "value": 103, "unit": "%"}, {"measurement": "fluorescence slope", "setting": "[4]", "value": "-0.586 (inactive)"}, {"measurement": "NADPH fluorescence slope", "setting": "[5]", "value": "1.8e-05 (inactive)"}, {"measurement": "slope", "setting": "[6]", "value": "0.00542 (inactive)"}, {"measurement": "inhibition", "setting": "[7]", "value": "-3.29% (inactive)"}, {"measurement": "inhibition", "setting": "[8]", "value": "-52% (inactive)"}]}
{"smiles": "N#CC1=C(N)Oc2c(ccc3cccnc23)C1c1cccnc1", "note": "(stereo not drawn)", "values": [{"measurement": "cell count", "setting": "[1]", "value": 749}, {"measurement": "inhibition", "setting": "[1]", "value": "7.3% (inactive)"}, {"measurement": "inhibition of aggregation", "setting": "[2]", "value": "4.4% (inactive)"}, {"measurement": "nuclei count", "setting": "[2]", "value": 89, "unit": "%"}, {"measurement": "inhibition", "setting": "[3]", "value": "-67.8% (inactive)"}, {"measurement": "nuclei count", "setting": "[3]", "value": 130, "unit": "%"}, {"measurement": "fluorescence slope", "setting": "[4]", "value": "-0.469 (inactive)"}, {"measurement": "NADPH fluorescence slope", "setting": "[5]", "value": "-2e-05 (inactive)"}, {"measurement": "slope", "setting": "[6]", "value": "0.0058 (inactive)"}, {"measurement": "inhibition", "setting": "[7]", "value": "47.8% (inactive)"}, {"measurement": "inhibition", "setting": "[8]", "value": "45.8% (inactive)"}]}
{"smiles": "C/C(=N\\O)C(=O)C(CN1CCCCC1)CN1CCCCC1", "values": [{"measurement": "cell count", "setting": "[1]", "value": 386}, {"measurement": "inhibition", "setting": "[1]", "value": "0.5% (inactive)"}, {"measurement": "inhibition of aggregation", "setting": "[2]", "value": "-0.1% (inactive)"}, {"measurement": "nuclei count", "setting": "[2]", "value": 89.2, "unit": "%"}, {"measurement": "inhibition", "setting": "[3]", "value": "-144% (inactive)"}, {"measurement": "nuclei count", "setting": "[3]", "value": 98.1, "unit": "%"}, {"measurement": "fluorescence slope", "setting": "[4]", "value": "-0.437 (inactive)"}, {"measurement": "NADPH fluorescence slope", "setting": "[5]", "value": "1.9e-05 (inactive)"}, {"measurement": "slope", "setting": "[6]", "value": "0.00389 (inactive)"}, {"measurement": "inhibition", "setting": "[7]", "value": "-5.16% (inactive)"}, {"measurement": "inhibition", "setting": "[8]", "value": "25.3% (inactive)"}]}
{"smiles": "CC1(C)CC(=O)CC(=Nc2ccc(C(=O)O)cc2)C1", "values": [{"measurement": "cell count", "setting": "[1]", "value": 487}, {"measurement": "inhibition", "setting": "[1]", "value": "4.2% (inactive)"}, {"measurement": "inhibition of aggregation", "setting": "[2]", "value": "10.3% (inactive)"}, {"measurement": "nuclei count", "setting": "[2]", "value": 89.1, "unit": "%"}, {"measurement": "inhibition", "setting": "[3]", "value": "2.7% (inactive)"}, {"measurement": "nuclei count", "setting": "[3]", "value": 112, "unit": "%"}, {"measurement": "fluorescence slope", "setting": "[4]", "value": "-0.497 (inactive)"}, {"measurement": "NADPH fluorescence slope", "setting": "[5]", "value": "-5.1e-05 (inactive)"}, {"measurement": "slope", "setting": "[6]", "value": "0.0073 (inactive)"}, {"measurement": "inhibition", "setting": "[7]", "value": "6.49% (inactive)"}, {"measurement": "inhibition", "setting": "[8]", "value": "42.2% (inactive)"}]}
{"smiles": "CCN(Cc1cc2cc(OC)ccc2[nH]c1=O)C(=O)c1ccncc1", "values": [{"measurement": "cell count", "setting": "[1]", "value": 458}, {"measurement": "inhibition", "setting": "[1]", "value": "-1% (inactive)"}, {"measurement": "inhibition of aggregation", "setting": "[2]", "value": "-12.3% (inactive)"}, {"measurement": "nuclei count", "setting": "[2]", "value": 111, "unit": "%"}, {"measurement": "inhibition", "setting": "[3]", "value": "-34.1% (inactive)"}, {"measurement": "nuclei count", "setting": "[3]", "value": 198, "unit": "%"}, {"measurement": "fluorescence slope", "setting": "[4]", "value": "-0.498 (inactive)"}, {"measurement": "NADPH fluorescence slope", "setting": "[5]", "value": "4.7e-05 (inactive)"}, {"measurement": "slope", "setting": "[6]", "value": "0.00638 (inactive)"}, {"measurement": "inhibition", "setting": "[7]", "value": "13.5% (inactive)"}, {"measurement": "inhibition", "setting": "[8]", "value": "20.1% (inactive)"}]}
